The structures appear in SMILES notation. Out of some 63,000 compounds screened, about 1,100 (1.7%) were called active. This is one part of a sample in which actives are shown more often than they occur. Measured potencies and affinities stand elsewhere. Values without a mark were called inactive.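 How the source made its calls: active means compounds whose percent cytotoxicity in the single-dose primary screen, scaled between solvent and toxic-drug controls, exceeds 50; inactive means the rest.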

A short description of this assay: cytotoxicity in KRAS-transformed pancreatic duct cells, primary screen, cell-based, fluorescence, HTS (AID 431).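 Further: 0% = DMSO solvent wells and 100% = doxorubicin-treated wells.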 The note with it: HPDE-C7K KRASV12 cells, Alamar Blue viability, 48 h; at 10 µM; hits give high values. In general terms: The colour change of resazurin is a common sign of viable cells or microbes.
Regarding `COc1ccc(-n2nnnc2SCC(N)=O)cc1`, the cytotoxicity was -7.1%.

As for `O=S(=O)(c1ccc2ccccc2c1)N1CCCCC1`, the cytotoxicity is 5.8%.

Turning to `Cc1cccc(OCC(O)Cn2c(NCc3cccnc3)nc3c2c(=O)[nH]c(=O)n3C)c1` (stereo not given), the cytotoxicity is -23.4%.

As for `Cc1ccc(C(=O)Nc2ncc(Cc3ccc(F)cc3)s2)o1`, the cytotoxicity was 61.5% (active).

Take `COCCn1c(Cc2ccccc2)nnc1SCC(=O)NC(C)C`: the cytotoxicity was -14.6%.

As to `CC(C)(C)OC(=O)N1CCC[C@@H]1C(=O)N1CCC(C(=O)O)CC1`, the cytotoxicity is 8.3%.

`CCCn1c(SCC(=O)Nc2sc(C)c(C)c2C(=O)OCC)nc2c1c(=O)n(C)c(=O)n2C`: the cytotoxicity was 0.3%.

As to `CCc1nnc(NC=C2C(=O)OC(C)(C)OC2=O)s1`, the cytotoxicity is -7.7%.

With `O=C1c2ccccc2-c2ncnc3cccc1c23`, the cytotoxicity was -4.9%.

On to `CCOc1cc(CNc2ncnc3nc[nH]c23)ccc1OC`, for which the cytotoxicity is 6.5%.

`Cc1ccccc1-c1noc(-c2ccc(O)cc2)n1`: the cytotoxicity is 29.6%.

Regarding `COCCCNC(=O)CS(=O)(=O)Cc1nc(-c2cccc(OC)c2)oc1C`, the cytotoxicity is -6.5%.

On to `CCOc1ccc(S(=O)(=O)Nc2cccc(Cl)c2)cc1`, for which the cytotoxicity is 65% (active).

With `O=C(c1ccc(Cn2cc(Cl)cn2)cc1)N1CCN(c2ccccc2)CC1`, the cytotoxicity is 4.2%.

Consider `OCCN1CCN(c2ncnc3c2sc2nc(N4CCOCC4)c4c(c23)CCC4)CC1`, for which the cytotoxicity is 39.9%.

Turning to `O=C1CC(c2ccco2)CC2=C1C1c3ccccc3C(=O)N1c1ccccc1N2` (stereo not given), the cytotoxicity was 51.6% (active).

With `CCN(CC)c1ccc2c(c1)OC(N)=C(C#N)C2c1cccnc1` (stereo not given), the cytotoxicity is 70.8% (active).

`Cn1c(C(=O)N2CCN(c3ncccn3)CC2)cc2c(=O)n(C)c3ccccc3c21`: the cytotoxicity is 17.4%.

`Cc1ccc(C2CC(=O)NC(SCc3ccccc3)=C2C#N)o1` (stereo not given): the cytotoxicity was 9%.

With `COc1ccc(C(=O)Oc2ccc(C(C)=O)cc2)c(OC)c1`, the cytotoxicity was 3.6%.

Regarding `CCOC(=O)C1=C(N)n2c(s/c(=C\c3cccnc3)c2=O)=C(C(=O)OCC)C1c1cccnc1` (stereo not given), the cytotoxicity was -18.8%.

Turning to `CCCc1ccc(Oc2cn[nH]c2-c2ccc(O)c(C)c2O)cc1`, the cytotoxicity is 119% (active).

Turning to `COc1ccc(OC)c(NC(=O)CSc2nnc(Cn3c(=O)sc4ccccc43)n2C)c1`, the cytotoxicity is 4.6%.

`Cc1cc2nc(C(F)(F)F)[nH]c(=O)n2n1`: the cytotoxicity was 2.8%.

Take `COc1ccc(-c2nnc(SCC(=O)N3CCCCC3)o2)cc1OC`: the cytotoxicity was -0.7%.

As to `CCOC(=O)Nc1ccc2c(c1)N(C(=O)CN1CCN(C)CC1)c1ccccc1S2`, the cytotoxicity was 5.6%.

Consider `CCc1cc2c(N3CCN(c4ccccc4)CC3)ncnc2s1`, for which the cytotoxicity is 91.1% (active).

In the case of `CNCCCC12CCC(c3ccccc31)c1ccccc12`, the cytotoxicity was 73.1% (active).

In the case of `Cc1ccc(Cn2c(=N)c(C(=O)NCc3ccco3)cc3c(=O)n4ccccc4nc32)cc1`, the cytotoxicity was -6.4%.

Consider `O=C(Oc1ccc2ccccc2c1)c1ccco1`, for which the cytotoxicity is 2.3%.

In the case of `C/C=C/COC(=O)c1[nH]c2c(c1C)C(=O)CC(c1ccc(N(C)C)cc1)C2` (stereo not given), the cytotoxicity was 10.6%.

In the case of `CC[C@H](C)C(=O)O[C@H]1C[C@@H](C)C=C2C=C[C@H](C)[C@H](CC[C@@H]3C[C@@H](O)CC(=O)O3)[C@H]21`, the cytotoxicity was 55.1% (active).

As to `CCCCOc1cccc(C(=O)N(Cc2ccco2)C2CCS(=O)(=O)C2)c1` (stereo not given), the cytotoxicity is -19.4%.

As for `CCc1noc(C)c1C(=O)Nc1sc(C(=O)N(C)C)c(C)c1C(=O)OC`, the cytotoxicity is 2.3%.

As to `CCOC(=O)Nc1ccc2c(c1)N(C(=O)CCN(C)C)c1ccccc1S2`, the cytotoxicity was 15%.

Turning to `CCC(NC(C)C)C(O)c1ccc(O)c(O)c1` (stereo not given), the cytotoxicity was 2.8%.

As for `Oc1ccc2ccccc2c1C=NC12CN3CCN(CN(C3)C1)C2`, the cytotoxicity was 0.4%.

Consider `Cc1cc(C)n(-c2nc3nonc3nc2-n2nc(C)cc2C)n1`, for which the cytotoxicity was -2.4%.

As to `COc1ccccc1-c1cc(C(F)(F)F)nc(S(=O)(=O)CCCC(=O)Nc2cc(C)on2)n1`, the cytotoxicity was 27.3%.

As to `CC1(C)CNC(=O)c2sc(NC(=O)CN3CCOCC3)nc2C1`, the cytotoxicity is 0.1%.

As to `O=C(NC1CCCCC1)c1sc(=S)n2c1[nH]c(=O)c1ccccc12`, the cytotoxicity is 77.2% (active).

With `Cc1ccnc(N(C(=O)c2cccs2)C(=O)c2cccs2)c1`, the cytotoxicity was -0.7%.

For `CCOC(=O)c1[nH]c2ccc(C)cc2c1N=C(C)N(C)C`, the cytotoxicity is 70% (active).

In the case of `CCOC(=O)c1c(NC(=O)c2ccco2)sc2c1CCCCC2`, the cytotoxicity is 11.4%.

On to `Cc1cc(N2C(=O)C(=O)/C(=C(/O)c3ccc(F)cc3)C2c2ccc(F)cc2)no1` (stereo not given), for which the cytotoxicity was 16.6%.

Turning to `Nc1nc(F)nc2c1ncn2[C@@H]1O[C@H](CO)[C@@H](O)[C@@H]1O`, the cytotoxicity was 42.7%.

Regarding `S=C(N=Nc1ccccc1)NNc1ccccc1`, the cytotoxicity is 50.5% (active).

Regarding `CCOc1ccc(C(=O)COC(=O)CC)cc1`, the cytotoxicity was -1.3%.

Regarding `O=C(NC1CCN(C(=O)N2c3ccccc3Sc3ccccc32)CC1)c1ccco1`, the cytotoxicity was -3.7%.

Take `O=S(=O)(Nc1ccc2c(c1)nc1n2CCN(Cc2ccccc2)C1)c1ccccc1`: the cytotoxicity is 0.8%.

For `O=C(CN1CCN(c2ccccn2)CC1)N1c2ccccc2CCc2ccccc21`, the cytotoxicity was -4.4%.

Take `CCCC(=O)c1ccc(N2CCN(C(=O)c3ccc(Br)cc3)CC2)c(F)c1`: the cytotoxicity is -6.7%.

For `CC[C@]1(O)CC2CN(CCc3c([nH]c4ccccc34)[C@@](C(=O)OC)(c3cc4c(cc3OC)N(C=O)[C@H]3[C@@](O)(C(=O)OC)[C@H](OC(C)=O)[C@]5(CC)C=CCN6CC[C@]43[C@@H]65)C2)C1` (stereo not given in full), the cytotoxicity is 72.5% (active).

Regarding `O=S(=O)(NCCc1ccccn1)c1ccc(F)c(F)c1`, the cytotoxicity was -21.4%.

Consider `COc1ccccc1CN(Cc1ccco1)S(=O)(=O)c1ccc(-n2cnnn2)c(OC)c1`, for which the cytotoxicity is 20.8%.

In the case of `CCOc1ccccc1NC(=O)CN(c1ccc(C)cc1)S(=O)(=O)c1c(C)noc1C`, the cytotoxicity was -7.2%.

As to `O=C(Nc1ccc(N2CCOCC2)c(Cl)c1)c1ccco1`, the cytotoxicity is -11.5%.

With `Cc1ccnc(SCCn2c(N3CCC(C)CC3)nc3c2c(=O)[nH]c(=O)n3C)n1`, the cytotoxicity was 5.9%.

With `CCOC(=O)C1=C(CS(=O)(=O)c2ccccc2)NC(=O)NC1c1ccccc1OCC` (stereo not given), the cytotoxicity was -3.7%.

On to `Cc1cccc(C)c1N(CC(=O)Nc1cccc(N(C)S(C)(=O)=O)c1)S(C)(=O)=O`, for which the cytotoxicity was -7.3%.

For the compound `CCSc1nc2c(c(=O)n(C)c(=O)n2C)n1Cc1ccc(Cl)cc1`, the cytotoxicity is 1.1%.

With `O=C(O)c1cccc(Nc2nc(N3CCOCC3)nc(N3CCOCC3)n2)c1`, the cytotoxicity was 1.7%.

As to `O=C(CCC(=O)N(CC(=O)NC1CCCCC1)c1ccc2c(c1)OCO2)Nc1ccccn1`, the cytotoxicity is -8.1%.

As to `Cc1ccc2[nH]c(C)c(CN(C)C3CCN(C)CC3)c(=O)c2c1`, the cytotoxicity is -9.9%.

In the case of `CN(C)c1ccc(-c2nn3c(-c4ccccc4Cl)nnc3s2)cc1`, the cytotoxicity was 57.1% (active).

With `N#CCCN(CCC#N)C(=O)c1ccc2c(c1)OCO2`, the cytotoxicity is -3.2%.

For the compound `CCOC(=O)c1ccc(NC(=O)NC(C)C2CCCO2)cc1` (stereo not given), the cytotoxicity was -0.2%.

In the case of `O=C1CCCc2sc3c(c2N1)CCCCC3`, the cytotoxicity was 6.3%.

With `COc1cc2c(=O)n(Cc3ccco3)c(=O)n(CC(=O)c3cccc(Br)c3)c2cc1OC`, the cytotoxicity was 50% (active).

On to `O=c1c2ccccc2c(/C=N/c2ncn[nH]2)c(O)n1Cc1ccccc1`, for which the cytotoxicity is 17.3%.

In the case of `c1ccc(-c2nnc(N3CCN(c4ccccn4)CC3)c3ccccc23)cc1`, the cytotoxicity was -2.1%.

Consider `CCOc1ccc(Nc2cc(C)nc(N3CCOCC3)n2)cc1`, for which the cytotoxicity is -19.5%.

For `Cc1nnc(SCC(=O)Nc2ncc(Cc3ccc(F)cc3)s2)n1N`, the cytotoxicity was -4.8%.

For the compound `O=c1[nH]c2ccccc2n1CCCN1CCN(C(c2ccccc2)c2ccccc2)CC1`, the cytotoxicity was 31.4%.

As for `CCN=C(Nc1ccc2c(c1)OCO2)SC1CC(=O)N(c2ccccc2F)C1=O` (stereo not given), the cytotoxicity was -6%.

Regarding `CCOc1ccccc1NC(=O)Cn1nnc(C(=O)Nc2ccccc2Cl)c1N`, the cytotoxicity is 3.6%.

Regarding `Cc1cc(Nc2ccccc2)n(-c2nc3ccccc3[nH]2)n1`, the cytotoxicity is 1.5%.

Consider `COC(=O)c1cccc(NC(=O)CSc2nnc(COc3cccc(C)c3)n2C)c1`, for which the cytotoxicity is -15.1%.

As for `CCCOC(=O)c1ccc(OC(=O)c2ccco2)cc1`, the cytotoxicity is 1.8%.

For the compound `Cc1cc(C)c(S(N)(=O)=O)c(C)c1-n1cnnn1`, the cytotoxicity is -18.5%.

`Cn1c(COc2ccccc2)nnc1SCCN1CCOCC1`: the cytotoxicity was -8.5%.

Consider `Cc1ccc2oc(-c3cccc(NC(=O)C4CCCO4)c3)nc2c1` (stereo not given), for which the cytotoxicity was 3.3%.

For the compound `N#Cc1c(N2CCCCC2)nc(N2CCCCC2)c2c1CCN(Cc1ccccc1)C2`, the cytotoxicity was -4.7%.

Consider `Cc1onc(-c2ccccc2)c1C(=O)Nc1cc(C(F)(F)F)ccc1N1CCOCC1`, for which the cytotoxicity was 60.3% (active).

As to `CCOc1cc(N2CCOCC2)c(OCC)cc1NC1=NCCCCC1`, the cytotoxicity is -3.3%.

For the compound `C=CCN(CC=C)S(=O)(=O)c1ccc2nsnc2c1`, the cytotoxicity was -22.3%.

Turning to `O=C(Cn1nnc(-c2cc(Cl)ccc2-n2cnnn2)n1)N1CCCc2ccccc21`, the cytotoxicity was -0.5%.

Turning to `CC(C)CSc1nc2c(c(=O)[nH]c(=O)n2C)n1CC(O)COc1cccc2ccccc12` (stereo not given), the cytotoxicity is 63.6% (active).

Regarding `CN(C)c1oc(-c2ccc(OCc3ccccc3)cc2)nc1C#N`, the cytotoxicity was -8.5%.

As to `Cc1nnc(C)n1/N=C/c1cc(Br)ccc1O`, the cytotoxicity was -18.8%.

As for `CSCc1nnc(NC(=O)c2ccc(S(=O)(=O)N(CC(C)C)CC(C)C)cc2)o1`, the cytotoxicity is 57.2% (active).

As to `CCOC(=O)c1[nH]c(C)c(C(=O)NCC2CCCO2)c1C` (stereo not given), the cytotoxicity is 5.6%.

With `CCOc1ccc(N2Cc3ncccc3C2=O)cc1`, the cytotoxicity is -0.1%.

Take `Cc1nc(-c2ccc3c(c2)OCO3)cs1`: the cytotoxicity is -26.4%.

Turning to `CCOC(=O)c1ccc(N=c2sc(C(=O)OC)cc(=O)n2Cc2ccco2)cc1`, the cytotoxicity was 119% (active).

In the case of `Fc1cccc2sc(Nc3nnc(-c4ccco4)o3)nc12`, the cytotoxicity was 29.2%.

As for `C=CCn1c(SCC(=O)NCc2ccco2)nnc1-c1ccc2ccccc2n1`, the cytotoxicity is 16.6%.

As for `CCCCN(CC)S(=O)(=O)c1ccc(C(=O)Nc2nnc(-c3cccs3)o2)cc1`, the cytotoxicity was 52.7% (active).

For `CC1Cn2c(nnc2-c2ccc(F)cc2)S1` (stereo not given), the cytotoxicity is 11.1%.

Regarding `Cn1nnnc1Sc1nc(-c2cccnc2)nc2ccccc12`, the cytotoxicity was 109% (active).

The record behind these values is PubChem BioAssay AID431 (Sanford-Burnham Center for Chemical Genomics, 2006).
